LYP inh 2 = blocks human PTPN22 phosphatase activity; 0.21% of 96,000 active; inhibition, % at 2 µM; AID 640; recombinant LYP catalytic domain, DiFMUP fluorescence;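 active = inhibition at 2 µM at or above a set limit, the screen mean plus 3 SD, cut at about 24% in these data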;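 also: 0% = DMSO with enzyme and 100% = enzyme fully blocked by orthovanadate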
S1P2 agonist = activates the human S1P2 receptor | O95136 | activation, % at 4.5 µM | S1P2-expressing cell line, agonist reporter read-out | 0.46% of 97,000 active | AID 729; in the data active = activation above about 16%;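 also: 0% = vehicle low control and 100% = maximal reference agonist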
Target sequence (O95136 whole entry, looked up): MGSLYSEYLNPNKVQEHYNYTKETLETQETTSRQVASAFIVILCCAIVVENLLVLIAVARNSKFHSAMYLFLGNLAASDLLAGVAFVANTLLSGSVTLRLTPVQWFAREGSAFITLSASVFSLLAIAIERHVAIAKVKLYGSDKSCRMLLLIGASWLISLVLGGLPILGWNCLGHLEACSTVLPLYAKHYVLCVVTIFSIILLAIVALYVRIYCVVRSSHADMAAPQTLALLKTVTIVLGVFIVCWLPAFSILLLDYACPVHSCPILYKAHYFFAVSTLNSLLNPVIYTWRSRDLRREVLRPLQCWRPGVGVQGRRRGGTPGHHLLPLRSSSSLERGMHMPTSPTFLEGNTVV
PTPN22 act = LYP (human) phosphatase activation | recombinant LYP, DiFMUP fluorescence; 0 = plate median, 100 = signal doubled | activation, % at 2 µM | 0.11% of 96,000 active | AID 697;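 active = activation at 2 µM above a set limit, the mean plus 5 SD, cut at about 37% in these data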
S1P2 blocker = antagonists of human S1P2 receptor; cell-based S1P2 antagonist assay, inhibition at 5 uM; 0.21% of 97,000 active; O95136; inhibition, % at 5 µM; in the data active = inhibition above about 45%;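 also: CRE beta-lactamase reporter cells expressing human S1P2 stimulated with S1P; 0% = agonist at EC80 alone and 100% = agonist plus reference antagonist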
GALR2 blocker = GALR2 (human) receptor antagonism. O43603. GALR2-expressing cells, antagonist mode. inhibition, % at 4 µM. 0.39% of 140,000 active;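 also: cells stimulated with galanin 1-16 at roughly its EC80; 0% = agonist challenge control and 100% = basal control without agonist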
GALR2 agonist = agonists of human galanin receptor 2 (GALR2); activation, % (test concentration not listed); 0.48% of 140,000 active; O43603; GALR2-expressing cells, agonist activation read-out; in the data active = activation above about 5%, passing the limit was not always enough;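 also: 0% = vehicle buffer wells and 100% = reference agonist at full effect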
GALR2 ant conf = GALR2 (human) antagonism confirmed; shares compounds with GALR2 blocker; GALR2-expressing cells, antagonist mode, inhibition; inhibition, % at 4 µM; 60% of 480 active; AID 866;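 also: cells stimulated with galanin at about its EC80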
BLA inhib ctr = inhibits beta-lactamase reporter in GALR2 antagonist counterscreen | shares compounds with GALR2 blocker | CHO NFAT-BLA reporter, beta-lactamase FRET, thapsigargin-stimulated | inhibition, % at 4.2 µM | 36% of 480 active | AID 867;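 active = inhibition above the mean inhibition across tested compounds plus 3 SD, cut at about 27% in these data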;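 also: 0% = 500 nM thapsigargin stimulated wells and 100% = unstimulated BSA only wells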
* = called active by the depositor. This is a sample that favours compounds with a hit; in the whole collection about 1.3% have one here. Rule as the data show it, unless noted: active = inhibition above about 27%; inactive = the rest.

Screening Cc1ccc(S(=O)(=O)CC2CSc3nc4ccccc4n32)cc1 (stereo not given) returned S1P2 agonist -4.8, S1P2 blocker 58.0*, GALR2 blocker 36.3*, GALR2 agonist -1.3, GALR2 ant conf 29.1* and BLA inhib ctr 7.1.
Screening COc1ccc(OC)c(S(=O)(=O)N2CCCCCC2)c1 returned GALR2 blocker 28.1*, GALR2 agonist -1.8, GALR2 ant conf 1.5 and BLA inhib ctr 0.1.
Screening CCc1c(C)nc(Nc2nc(C)c3cc(OC)ccc3n2)[nH]c1=O returned LYP inh 2 2.2, S1P2 agonist 8.7, PTPN22 act -3.2, S1P2 blocker -22.0, GALR2 blocker -0.2 and GALR2 agonist -0.9.
For CCOC(=O)C1=C(CSc2nc(-c3ccccc3)ccc2C#N)OC(N)=C(C#N)C1c1cccnc1 (stereo not given) the results were LYP inh 2 -28.4, S1P2 agonist -7.6, PTPN22 act 27.3, S1P2 blocker 5.8, GALR2 blocker 28.6*, GALR2 agonist -1.1, GALR2 ant conf 29.7* and BLA inhib ctr 17.0.
CC1C/C(=C\c2cccnc2)C(=O)/C(=C/c2cccnc2)C1 (stereo not given) was read as GALR2 blocker 36.0*, GALR2 agonist -0.6, GALR2 ant conf 43.8* and BLA inhib ctr 20.3.
CCN(CC)c1ccc(C(=O)OCC(=O)Nc2cccc(S(=O)(=O)NC3=NCCCCC3)c2)cc1 was read as GALR2 blocker -12.0 and GALR2 agonist -0.4.
`Cc1ccc(C2CC(=O)Nc3cc4c(cc32)OCO4)o1` (stereo not given) gave LYP inh 2 3.0, S1P2 agonist -4.7, PTPN22 act -4.1, S1P2 blocker -16.7, GALR2 blocker 34.4*, GALR2 agonist -1.7, GALR2 ant conf 1.2 and BLA inhib ctr 0.8.
`Cc1cc(/C=C(\C#N)c2nc3ccccc3[nH]2)c(C)n1C` gave GALR2 blocker 11.9 and GALR2 agonist 0.6.
For CCOC(=O)c1ccccc1N/C=C/C(=O)c1cccs1 the results were GALR2 blocker 27.2*, GALR2 agonist -0.8, GALR2 ant conf 27.0* and BLA inhib ctr 11.4.
Screening COc1cc(Cl)c(C)cc1NC(=O)CSc1ccc(NC(C)=O)cc1 returned GALR2 blocker 13.1 and GALR2 agonist -3.0.
`COc1ccc(-c2cn[nH]c2-c2ccc(OCc3ccc([N+](=O)[O-])cc3)cc2O)cc1` gave GALR2 blocker -3.7 and GALR2 agonist 0.9.
CCCCCC(/C=N/Nc1ccc(S(=O)(=O)N2CCOCC2)cc1[N+](=O)[O-])=C\c1ccccc1 was read as LYP inh 2 5.8, S1P2 agonist 1.2, PTPN22 act -7.3, S1P2 blocker -14.7, GALR2 blocker -5.2 and GALR2 agonist -2.0.
Screening O=[N+]([O-])c1cc(/C=N/OCc2c(Cl)cccc2Cl)ccc1N1CCOCC1 returned LYP inh 2 -4.2, S1P2 agonist 6.0, PTPN22 act 1.7, S1P2 blocker -46.8, GALR2 blocker -12.6 and GALR2 agonist 1.1.
`COc1cccc(C2=CC(c3ccccc3)n3ncnc3N2)c1` (stereo not given) gave LYP inh 2 -21.1, S1P2 agonist -6.9, PTPN22 act 18.4, S1P2 blocker 24.7, GALR2 blocker 27.0*, GALR2 agonist -0.8, GALR2 ant conf 29.5* and BLA inhib ctr 35.8*.
Screening Cc1ccc(/C=C(\C#N)c2nc3ccccc3[nH]2)s1 returned LYP inh 2 -3.2, S1P2 agonist -1.6, PTPN22 act 8.8, S1P2 blocker -18.9, GALR2 blocker 29.8*, GALR2 agonist -2.7, GALR2 ant conf 33.7* and BLA inhib ctr 21.0.
For O=C(COc1ccc(Cl)cc1)NC1=NN(c2ccccc2)C(=O)C1 the results were GALR2 blocker -22.6 and GALR2 agonist -1.5.
`Cc1ccc(NC(=O)OCCN2CCN(Cc3ccccc3)CCC2=O)cc1` gave GALR2 blocker -6.0 and GALR2 agonist -2.4.
Screening Cc1cccc(NC2=Nc3ccccc3N3C2=Nc2c(c(C)nn2-c2ccccc2)C3c2ccc(O)c(O)c2)c1 (stereo not given) returned LYP inh 2 3.6, S1P2 agonist -7.8, PTPN22 act -6.8, S1P2 blocker 79.7*, GALR2 blocker 44.8*, GALR2 agonist 3.2, GALR2 ant conf 43.8* and BLA inhib ctr 67.5*.
Screening Cc1c(Cl)cnc(NC(=O)COC(=O)c2cc3c(s2)CCC(C)C3)c1Cl (stereo not given) returned GALR2 blocker 4.4 and GALR2 agonist -0.6.
Screening COC(=O)Nc1ccc2c(c1)N(C(=O)CCN1CCN3CCCC3C1)c1ccccc1CC2 (stereo not given) returned GALR2 blocker 27.8*, GALR2 agonist -1.6, GALR2 ant conf 15.7 and BLA inhib ctr 6.2.
`CC(=O)c1c(C)[nH]c(C(=O)COc2cc(C)ccc2C(C)C)c1C` gave LYP inh 2 2.5, S1P2 agonist -1.3, PTPN22 act -1.8, S1P2 blocker 65.6*, GALR2 blocker 32.6*, GALR2 agonist -1.7, GALR2 ant conf 49.7* and BLA inhib ctr 18.5.
`CCOC(=O)C1=C(C)N(C)C(=S)NC1c1ccc(Cl)cc1Cl` (stereo not given) gave GALR2 blocker -0.3 and GALR2 agonist 0.9.
`CCOc1ccccc1C1CC(=O)NC(SCC(=O)Nc2nccs2)=C1C#N` (stereo not given) gave LYP inh 2 -5.1, S1P2 agonist -4.7, PTPN22 act 2.5, S1P2 blocker 9.9, GALR2 blocker 5.2 and GALR2 agonist -4.2.
`Cc1oc2cc3oc(=O)c4c(c3cc2c1C)CCC4` gave LYP inh 2 -2.6, S1P2 agonist -2.5, PTPN22 act 1.9, S1P2 blocker 6.1, GALR2 blocker 5.8 and GALR2 agonist -3.3.
Oc1sc(C=Nc2ccc(F)cc2)c2ccccc12 was read as LYP inh 2 1.4, S1P2 agonist -7.5, PTPN22 act 0.1, S1P2 blocker 26.6, GALR2 blocker 39.0*, GALR2 agonist -1.9, GALR2 ant conf 27.1* and BLA inhib ctr 14.0.
For CCOC(=O)c1ccccc1NC(=O)c1cccs1 the results were LYP inh 2 2.7, S1P2 agonist -5.5, PTPN22 act -5.9, S1P2 blocker 0.4, GALR2 blocker -1.9 and GALR2 agonist 0.5.
Screening COc1ccc(NC(=O)c2cc(S(=O)(=O)N(C)C)ccc2N2CCCC2)cc1Cl returned GALR2 blocker 28.3*, GALR2 agonist -1.1, GALR2 ant conf 2.3 and BLA inhib ctr -0.2.
Screening Cc1ccc2cc(/C=N/Nc3nc4ccccc4[nH]3)c(Cl)nc2c1 returned GALR2 blocker 98.2*, GALR2 agonist -3.4, GALR2 ant conf 22.8 and BLA inhib ctr 13.5.
Clc1ccc2c(Cl)c(-c3nnc(-c4ccccc4)o3)sc2c1 was read as LYP inh 2 11.2, S1P2 agonist -5.7, PTPN22 act -9.7, S1P2 blocker 26.1, GALR2 blocker 3.5 and GALR2 agonist -0.8.

Screening data (PubChem BioAssay)
